Source: the supplement of paper PMC8253809
Several values for one entry are separate records, joined by “and”; a condition that tells them apart may be missing. Equal entries are not always repeated.

Key:
Assay in all cases: growth inhibition (% activity, log2 RLU normalised to DMSO / staurosporine); higher = more growth inhibition
Details in all cases: 33 µM
[1] = system: DIPGX29 (H3.3 K27M diffuse intrinsic pontine glioma line)
Procedure, shortened: (§1)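 On Geltrex-coated 384-well plates, pHGG cell lines and H9-derived neural stem cells were grown with approved drugs pinned in at a single final concentration of about 33 μM, in triplicate, for 7 days at 37 °C, 5% CO2. Per-plate normalisation of log2-transformed CellTiter-Glo luminescence to % activity between solvent and positive control wells followed. Each growth-inhibition value is the median over the replicates.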

[2] = system: DIPGX37 (H3.3 K27M diffuse intrinsic pontine glioma line)
Procedure, shortened: as §1

[3] = system: DIPGX7 (H3.3 K27M diffuse intrinsic pontine glioma line)
Procedure, shortened: as §1

[4] = system: DIPGX9 (diffuse intrinsic pontine glioma line)
Procedure, shortened: as §1

[5] = system: HGGX39 (paediatric high-grade glioma line)
Procedure, shortened: as §1

[6] = system: HGGX6 (H3.3 G34R paediatric high-grade glioma line)
Procedure, shortened: as §1

[7] = system: HNSC
Procedure, shortened: as §1

[8] = system: SUDIPGIV (diffuse intrinsic pontine glioma line)
Procedure, shortened: as §1

[9] = system: SUDIPGVI (diffuse intrinsic pontine glioma line)
Procedure, shortened: as §1

[10] = system: SUDIPGXIII (diffuse intrinsic pontine glioma line)
Procedure, shortened: as §1

| Structure (SMILES) | growth inhibition [1] | growth inhibition [2] | growth inhibition [3] | growth inhibition [4] | growth inhibition [5] | growth inhibition [6] | growth inhibition [7] | growth inhibition [8] | growth inhibition [9] | growth inhibition [10] |
| --- | --- | --- | --- | --- | --- | --- | --- | --- | --- | --- |
| CC(C)C[C@H](NC(=O)[C@H](CCc1ccccc1)NC(=O)CN1CCOCC1)C(=O)N[C@@H](Cc1ccccc1)C(=O)N[C@@H](CC(C)C)C(=O)[C@@]1(C)CO1 | 49.4% | 59.1% | 55.8% | 55% | 51.3% | 57.8% | 56.9% | 55% | 52% | 29.5% |
| N=C(N)c1ccc(OCCCCCOc2ccc(C(=N)N)cc2)cc1 | 12.3% | -2.71% | 16.9% | 13.9% | 42.9% | 20.2% | 43.6% | 45% | 44.2% | 16.5% |
| O=C(O)c1cc(=O)c2c(OCC(O)COc3cccc4oc(C(=O)O)cc(=O)c34)cccc2o1 | -1.5% | 1.34% | -1.58% | 0.155% | -0.164% | 1.99% | -1.63% | -0.417% | -0.328% | 1.77% |
| CCOC(=O)c1c(C)n(C)c2ccc(O)cc12 | 0.475% | 0.373% | 0.137% | -1.16% | 1.77% | 1.27% | -0.219% | 0.902% | -0.0936% | -1.54% |
| Cc1ccnc(NS(=O)(=O)c2ccc(N)cc2)n1 | 0.307% | 1.2% | -0.936% | 0.0876% | 1.13% | -0.277% | -0.552% | 0.606% | 0.117% | 1.12% |
| O=S(=O)(O)NC1CCCCC1 | 0.811% | 0.93% | 1.03% | 0.594% | 2.81% | 1.56% | 0.385% | 0.0436% | 0.0298% | -1.99% |
| CO/N=C(\C(=O)N[C@@H]1C(=O)N2C(C(=O)O)=C(Cn3ccc(=N)n3CCO)CS[C@H]12)c1csc(N)n1 | -0.673% | 1.46% | 0.0521% | 0.497% | -0.232% | 0.395% | -1.19% | -0.702% | 0.0229% | 1.31% |
| N#C[C@@H]1CCCN1C(=O)CNC12CC3CC(CC(O)(C3)C1)C2 | -0.11% | -0.458% | -0.508% | -1% | 0.579% | -2.32% | 14.2% | 0.0993% | -3.27% | -3.49% |
| CN[C@H]1CC[C@@H](c2ccc(Cl)c(Cl)c2)c2ccccc21 | 13.3% | 6.8% | 6.25% | 4.32% | 7.5% | 7.73% | 55% | 3.54% | 6.72% | 1.68% |
| Clc1ccccc1C(c1ccccc1)(c1ccccc1)n1ccnc1 | 3.31% | 0.662% | 3.85% | 6.07% | 16.9% | 14.3% | 31.3% | 26.9% | 2.55% | 42.1% |
| CN(CCOc1ccc(CC2SC(=O)NC2=O)cc1)c1ccccn1 (stereo not given) | 0.694% and -0.307% and -1.83% | 3.97% and -0.209% and -2.53% | 1.8% and -0.988% and -1.81% | 2.03% and 1.11% and 0.786% | 1.62% and 0.821% and 0.11% | 1.66% and 0.11% and -0.818% | -0.719% and -0.633% and -2.63% | 4.42% and -0.944% and -1.21% | 1.7% and -0.11% and -0.397% | -15.6% and -1.12% |
